Experimental data reported in PubChem BioAssay (EPA / NIEHS).
Active and inactive are the calls of the source. Rule for the calls: active = hit-call score of the fitted dose curve at least 0.9, where 1 is the maximum; inactive = score below 0.9.

What was measured:
[1] = Tanguay_ZF_120hpf_MO24: Oregon State University Tanguay Lab 24 Hour Post-fertilization zebrafish Assay for Mortality (AID 2284389)
Method in brief: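 Dechorionated wild-type zebrafish embryos, 1 per well, statically exposed from 6 hpf at 28C, 0.64% DMSO final. Mortality scored as binary present/absent at 24 hpf by brightfield microscopy, relative to DMSO.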

[2] = Tanguay_ZF_120hpf_DP24: Oregon State University Tanguay Lab 24 Hour Post-fertilization zebrafish Assay for Delayed Development (AID 2284390)
Method: (§1) Tanguay_ZF_120hpf is a whole embryo, multiplexed endpoint assay using zebrafish larvae exposed for 120 hours post fertilization on a 96-well plate.Tanguay_ZF_120hpf_DP24 is one of one assay component(s) measured or calculated from the Tanguay_ZF_120hpf assay. It is designed to make measurements of zebrafish development as detected with brightfield microscopy of developing zebrafish embryos.Data from the assay component Tanguay_ZF_120hpf_DP24 was analyzed into 1 assay endpoints. This assay endpoint, Tanguay_ZF_120hpf_DP24, was analyzed in the positive analysis fitting direction relative to DMSO as the negative control and baseline of activity. […]
(§2) Zebrafish husbandry: Tropical 5D wild-type adult zebrafish were housed in at an approximate density of 1000 per 100 gallon tank at the Sinnhuber Aquatic Research Laboratory, Oregon State University, Corvallis, OR. […] At 24 hpf, embryos were assessed for photomotor response using a custom photomotor response analysis tool (PRAT) and for developmental toxicity endpoints (MO24: mortality at 24 hpf, DP: developmental progression, SM: spontaneous movement, and NC: notochord distortion). At 120 hpf, locomotor activity was measured using Viewpoint Zebralab and assessed for 13 endpoints. […] If mortality occurred for an embryo (at either 24 or 120 hpf), the non-mortality endpoints were not measured.

[3] = Tanguay_ZF_120hpf_CRAN: Oregon State University Tanguay Lab 120 Hour Post-fertilization zebrafish Assay for Craniofacial Malformation (AID 2284397)
Method in brief: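 Dechorionated Tropical 5D wild-type zebrafish embryos, one per well, were statically exposed from 6 to 120 hpf at 28C in 0.64% DMSO, with 5uM trimethyltin chloride as positive control. Craniofacial malformation was scored present/absent by brightfield microscopy, relative to DMSO.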

[4] = Tanguay_ZF_120hpf_AXIS: Oregon State University Tanguay Lab 120 Hour Post-fertilization zebrafish Assay for Axial Malformation (AID 2284398)
Method in brief: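 Dechorionated 5D wild-type zebrafish embryos exposed statically, one per well, from 6 to 120 hpf at 28C, 0.64% DMSO. Axial malformation scored as present/absent by brightfield microscopy at 120 hpf; dead embryos not scored.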

[5] = Tanguay_ZF_120hpf_MORT: Oregon State University Tanguay Lab 120 Hour Post-fertilization zebrafish Assay for Mortality (AID 2284399)
Method in brief: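 Dechorionated wild-type Tropical 5D zebrafish embryos, one per well from 6 hpf, static exposure to 120 hpf at 28C in sealed dark plates, 0.64% DMSO final. Mortality scored as binary by brightfield at 24 and 120 hpf.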

[6] = Tanguay_ZF_120hpf_EDEM: Oregon State University Tanguay Lab 120 Hour Post-fertilization zebrafish Assay for Edema Malformation (AID 2284400)
Method in brief: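 Dechorionated Tropical 5D wild-type embryos, one per well, statically exposed from 6 to 120 hpf at 28C in 0.64% DMSO. Edema scored present/absent by brightfield microscopy at 120 hpf; dead embryos not scored; fit versus DMSO.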

[7] = Tanguay_ZF_120hpf_BRN: Oregon State University Tanguay Lab 120 Hour Post-fertilization zebrafish Assay for Brain Region Malformation (AID 2284402)
Method in brief: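 Dechorionated wild-type Tropical 5D zebrafish embryos exposed statically from 6 to 120 hpf at 28C, one per well, 0.64% DMSO final. Brain malformation scored at 120 hpf by brightfield as present/absent; dead embryos not scored.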

[8] = Tanguay_ZF_120hpf_TCHR: Oregon State University Tanguay Lab 120 Hour Post-fertilization zebrafish Assay for Touch Responsive (AID 2284403)
Method: as §1, with “plate.Tanguay_ZF_120hpf_TCHR” for “plate.Tanguay_ZF_120hpf_DP24”, “Tanguay_ZF_120hpf_TCHR” for “Tanguay_ZF_120hpf_DP24”, “Tanguay_ZF_120hpf_TCHR,” for “Tanguay_ZF_120hpf_DP24,”
as §2

[9] = Tanguay_ZF_120hpf_ANY: Oregon State University Tanguay Lab 120 Hour Post-fertilization zebrafish Assay for Any Mortality and Malformation (AID 2284404)
Method in brief: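 Dechorionated Tropical 5D wild-type embryos, one per well from 6 hpf, static exposure in sealed, dark plates at 28C until 120 hpf, 0.64% DMSO final. Brightfield scoring of mortality and malformations as binary presence/absence, pooling 13 morphology endpoints.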

Measured: AC50

C[N+](C)(C)CCCNS(=O)(=O)C(F)(F)C(F)(F)C(F)(F)C(F)(F)C(F)(F)C(F)(F)C(F)(F)C(F)(F)F
inactive: [1] | [4] | [5] | [7] | [8]
active: [2] 89.2 µM | [3] 70.4 µM | [6] 67.1 µM | [9] 80 µM

O=C(O)C(F)(F)C(F)(F)C(F)(F)C(F)(F)C(=O)O
inactive: [1] | [2] | [3] | [4] | [5] | [6] | [7] | [8] | [9]
